Data reported in PubChem BioAssay (NCATS).
Inconclusive results are not listed. Values without a mark were called inactive. The source made the active and inactive calls. The call rests on the fitted dose curve; in most records, active means well fitted inhibition curve with a large enough effect; inconclusive means small, poorly fitted or top-dose-only effect; inactive means no such curve, though single readings can be large or run the other way.

Molecular target: N-terminal Xaa-Pro-Lys N-methyltransferase 1 (Homo sapiens) (UniProt Q9BV86)
Sequence (Q9BV86 whole entry, looked up): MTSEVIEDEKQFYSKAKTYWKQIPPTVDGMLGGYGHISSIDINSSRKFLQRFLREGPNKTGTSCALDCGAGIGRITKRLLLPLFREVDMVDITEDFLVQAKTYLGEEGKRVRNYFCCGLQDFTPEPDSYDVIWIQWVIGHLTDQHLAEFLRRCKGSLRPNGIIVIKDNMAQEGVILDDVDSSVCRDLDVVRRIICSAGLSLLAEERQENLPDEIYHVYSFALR
Test: qHTS Assay for Inhibitors of N-terminal methyltransferase 1 (NTMT1): LOPAC validation of the NTMT1 SAHH-coupled ThioGlo3 Assay (AID 1347143);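 further: SAH from peptide methylation measured as thiol fluorescence via SAHH coupling and ThioGlo3; nearly all actives have a fitted effect of over 70% in size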
Settings: recombinant NTMT1, SAHH-coupled ThioGlo3 fluorescence; series mostly up to 114 µM; activity change, negative = inhibition: at the top concentration
Text: Assay Submitter (PI): Rong Huang Ph.D, Purdue University, West Lafayette, IN 47907 The N-terminal methytransferase 1 is the first methyltransferase that methylates protein alpha-N-amines and plays an important role in regulating cell mitosis, chromatin interactions and DNA repair. It is observed to be over-expressed in various cancer patient tissues like malignant melanoma and colorectal cancer tissues. Knockdown of NTMT1 in cancer cells causes cell mitotic defects and enhances sensitivity to DNA damaging chemotherapeutics. […] These critical cellular processes in which NTMT1 is implicated, coupled with emerging links to cellular dysfunction, strengthen the inference that NTMT1 is a compelling novel anticancer target. Progress have been made in understanding the molecular properties of NTMT1 and the biological consequences of protein alpha-N-terminal methylation, but there are no specific small molecule probes available for NTMT1 to fully characterize its MTase activity. To address this unmet need, a panel of assay is created and established to enable quantitative high-throughput screening (qHTS) for novel, potent, and selective small molecule NTMT1 inhibitors. Two orthogonal qHTS that use different reagents (ThioGlo vs. MTaseGlo) are developed for primary robotic screening against the NCATS chemical library of more than 400,000 small molecules. Identified inhibitors are reacquired, validated, and further characterized. […] A pilot screen against the LOPAC library of 1280 compounds is carried out to assess performance of the optimized qHTS in 1536-well plate format. Early Translation Branch (ETB) National Center for Advancing Translational Sciences (NCATS) National Institute of Health (NIH)
Materials: NTMT1 enzyme, substrate SPKRIA, control peptide RCC1-6 is provided by the Huang laboratory. ThioGlo3 Assay: In brief, 125nM NTMT1 enzyme was dispensed into a 1536-well assay plate with Aurora Discovery BioRAPTR Flying Reagent Dispenser (FRD, Beckton-Dickenson). Compounds (at various concentration) or 1uM RCC1-6 (SPKRIA) control were transferred to the assay plate using the Kalypsys 1536-pintool apparatus. After 1 min of room temperature incubation, 1uL of substrate (100uM SAM, 10uM SAHH, 15uM ThioGlo3) was added to the wells bringing the final assay volume to 4uL. Initial (background) fluorescence readout (EX: 340nm, EM: 450nm) was then detected using the PerkinElmer ViewLux microplate imager and a final fluorescence readout was taken after 30 min of room temperature incubation. The data was normalized to the background fluorescence.
On the % scale 0 is the no-effect control and ±100 the full control effect; potency means the concentration at half of the fitted maximal effect.

SMILES	activity change, negative = inhibition [%]	Potency
O=C1C2C=CC=CC2=NC(=S)N1CCN1CCC(=C(c2ccc(F)cc2)c2ccc(F)cc2)CC1 (stereo not given)	7.07	–
COc1ccccc1N1CCN(CCCCNC(=O)c2ccc3ccccc3c2)CC1	-18.9	–
N[C@H](C(=O)O)[C@H](Cc1ccccc1)C(=O)O	-6.2	–
CCCCCCCCCCC(C)(C)C(=O)Nc1c(OC)cc(OC)cc1OC	-15.5	–
Oc1cc2c(cc1O)C(c1ccccc1)CNCC2 (stereo not given)	–	44.7 µM (active)
CC(C)C[C@H](NC(=O)C1OC1C(=O)O)C(=O)NCCCCN=C(N)N (stereo not given in full)	-9.32	–
C=CCN1CCc2c(cc(O)c(O)c2Br)[C@@H](c2ccccc2)C1	–	35.5 µM (active)
O=C(O)c1cccnc1C(=O)O	-21.3	–
N#C/C(=C\c1ccc(O)c(O)c1)C(=O)NCCCNC(=O)/C(C#N)=C/c1ccc(O)c(O)c1	–	39.8 µM (active)
NCCC1CCCC(CCN)N1 (stereo not given)	-15.6	–
CO/N=C(\C(=O)N[C@@H]1C(=O)N2C(C(=O)O)=C(CSc3nc(=O)c(O)nn3C)CSC12)c1csc(N)n1 (stereo not given in full)	20	–
[Li+]	-2.74	–
Cn1ccnc1	-5.48	–
NC(C(=O)N[C@@H]1C(=O)N2C(C(=O)O)=C(Cl)CS[C@H]12)c1ccccc1 (stereo not given in full)	225	–
Cc1nc(N=Nc2ccc(C(=O)O)cc2)c(COP(=O)(O)O)c(C=O)c1O	-16.8	–
N#CC(=C(\N)Sc1ccccc1N)/C(C#N)=C(/N)Sc1ccccc1N	–	56.2 µM (active)
CC(C)(C)NCC(O)COc1cccc2[nH]c(=O)[nH]c12 (stereo not given)	-4.24	–
COc1cc(C(O)C(=O)O)ccc1O (stereo not given)	-18.3	–
NC(N)=N[C@@H](CCC(=O)O)C(=O)O	-14.9	–
Nc1nc2c(nc(Br)n2C2OC3COP(=O)(O)O[C@@H]3C2O)c(=O)[nH]1 (stereo not given in full)	-17.1	–

SMILES	activity change, negative = inhibition [%]	Potency
CCCCOC(=O)NS(=O)(=O)c1sc(CC(C)C)cc1-c1ccc(Cn2c(CC)nc3c(C)cc(C)nc32)cc1	-1.76	–
COc1ccc(-c2cc3ncc(C)n3c(Nc3ncccc3C(N)=O)n2)cc1OC	–	56.2 µM (active)
CC(N)(Cc1ccc(O)c(O)c1)C(=O)O (stereo not given)	–	56.2 µM (active)
N=C(N)c1ccc(OCCCCCOc2ccc(C(=N)N)cc2)cc1 (tested in a mixture with another compound)	–	20 µM (active)
C=CC1(C)CC(=O)C2(O)C(C)(O1)C(OC(C)=O)C(O)C1C(C)(C)CCC(O)C12C (stereo not given)	-2.77	–
O=C(O)C1=CCNCC1	-13.5	–
NC(=O)CC[C@H](N)C(=O)O	-19.7	–
O=c1oc(Cl)c(Cl)c2ccccc12	–	50.1 µM (active)
CC(=O)[C@H]1CCC2C3CC=C4C[C@@H](OS(=O)(=O)O)CC[C@]4(C)C3CC[C@@]21C (stereo not given in full)	6.56	–
CCCCCCCC/C=C\CCCCCCCC(=O)NCCc1ccc(O)c(O)c1	-28.9	–
COCc1nc2c([nH]1)c(=O)n(C)c(=O)n2CC(C)C	-0.776	–
CCCc1c(-c2ccc(O)cc2)nn(-c2ccc(O)cc2)c1-c1ccc(O)cc1	10.4	–
CC(N)=NCCCC[C@@H](N)C(=O)O	-13.4	–
COc1ccc(C(=O)NCc2cccnc2)cc1C(=O)NCc1cccnc1	-1.16	–
Nc1ncnc2c1nc(Br)n2C1OC2COP(=O)(O)O[C@@H]2C1O (stereo not given in full)	-4.65	–
CC(=O)O[C@H]1Cc2ccccc2N(C(N)=O)c2ccccc21	-9.2	–
O=C(O)C1=CCCN(CCON=C(c2ccccc2)c2ccccc2)C1	-26.9	–
NCCS(=O)O	-3.46	–
CCC(=O)N1CCN(C(=O)c2ccccc2)CC1	-16.8	–
NC1C=CC=C(C(=O)O)C1 (stereo not given)	-14.9	–
